The panel holds about 83,000 compounds, 20% with a hit somewhere; the sample as a whole holds those more often.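 96-well plates, one dose, 48 hours. Percent growth reported; active if below 10.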 Unmarked numbers belong to inactive results. Activity calls are given as the source filed them.

Among the test systems are NCI-H23 lung; NCI-H226 lung; NCI-H322M lung; HOP-62 NSCLC; NCI-H460 lung; NCI-H522 lung; A549/ATCC NSCLC; 786-0 renal; COLO 205 colon; DU-145 prostate; K-562 leukemia; MDA-MB-231 breast; RXF 393 renal; SF-268 CNS; SF-295 CNS; SF-539 CNS; UACC-257 melanoma; M14 melanoma; MALME-3M melanoma.
Holding throughout (assay): NCI-60 one-dose screen, 48 h (100 = growth as untreated, 0 = no growth, -100 = all killed)
What all share (settings): 10 µM unless noted

In the case of `O=C(CN1CCN(c2cc(=O)n(-c3ccccc3)c3ccccc23)CC1)Nc1nc(-c2ccccc2)cs1`, the growth with NCI-H23 lung is 60.8%; in the experiment with NCI-H226 lung, 48.2%; with NCI-H322M lung, 89.4%; in the experiment on HOP-62 NSCLC it was 66.4%; with NCI-H460 lung, 32.2%; with NCI-H522 lung it was 66.5%. Also, the growth with A549/ATCC NSCLC was 56.2%; in the experiment on 786-0 renal, 89.3%; with COLO 205 colon, 60.1%; with DU-145 prostate, 72.7%; with K-562 leukemia, 22.4%; in the experiment with MDA-MB-231 breast, 62.6%. Besides, the growth is 76.9% with RXF 393 renal; 79.2% with SF-268 CNS; 66.7% with SF-295 CNS; 77.1% with SF-539 CNS; 48.5% in the experiment with UACC-257 melanoma; 69.7% with M14 melanoma.

With `Cc1nn(-c2ccccc2)c2ncnc(N/N=C/c3cccc(O)c3)c12`, the growth was 61.3% in the experiment with NCI-H23 lung; 80.5% in the experiment on NCI-H226 lung; 73.1% with NCI-H322M lung; 44.3% in the experiment with HOP-62 NSCLC; 15.7% in the experiment on NCI-H460 lung; 25.4% in the experiment on NCI-H522 lung. For the same compound, the growth in the experiment on A549/ATCC NSCLC is 57.7%; in the experiment with 786-0 renal it was 66.7%; in the experiment with COLO 205 colon it was 57.1%; in the experiment with DU-145 prostate it was 67.9%; in the experiment on K-562 leukemia it was 13.4%; in the experiment with MDA-MB-231 breast, 70.8%. Further, the growth in the experiment with RXF 393 renal is 16.6%; in the experiment with SF-268 CNS, 55.9%; in the experiment with SF-295 CNS, 46.5%; in the experiment on SF-539 CNS, 50.4%; with UACC-257 melanoma it was 62.8%; in the experiment with M14 melanoma it was 28.6%.

As for `CC(=O)N(C)C1CCc2c(sc(NC(=O)c3ccc(C(C)(C)C)cc3)c2C(N)=O)C1` (centres undefined), the growth is 85.3% with NCI-H23 lung; 47.3% with NCI-H226 lung; 78.7% in the experiment with NCI-H322M lung; 34.7% with HOP-62 NSCLC; 10.8% in the experiment with NCI-H460 lung; 70.4% with NCI-H522 lung. The growth in the experiment with A549/ATCC NSCLC is 39.8%; with 786-0 renal, 90.9%; in the experiment with COLO 205 colon it was 103%; in the experiment on DU-145 prostate it was 58.9%; in the experiment with K-562 leukemia it was 62.3%; with MDA-MB-231 breast, 75.5%. For the same compound, the growth was 96.2% in the experiment on RXF 393 renal; 99% with SF-268 CNS; 43.8% in the experiment on SF-295 CNS; 79.7% in the experiment on SF-539 CNS; 86.9% with UACC-257 melanoma; 75.5% in the experiment with M14 melanoma.

For `CCc1cccc2c3c(sc12)C(c1ccc(Cl)cc1)C(C#N)=C(/N=C/c1ccc(Cl)cc1)O3` (centres undefined), the growth in the experiment on NCI-H23 lung is 17.1%; in the experiment on NCI-H226 lung, 53.3%; in the experiment with NCI-H322M lung it was 37.3%; in the experiment on HOP-62 NSCLC it was 37%; in the experiment with NCI-H460 lung, 7.17% (active); with NCI-H522 lung, 10.8%. Moreover, the growth with A549/ATCC NSCLC was 33.8%; with 786-0 renal, 39.5%; with COLO 205 colon, 16.7%; in the experiment on DU-145 prostate, 12.1%; in the experiment with K-562 leukemia, 10%; in the experiment with MDA-MB-231 breast, 33.8%. Besides, the growth was -31% (active) in the experiment on RXF 393 renal; 58.3% with SF-268 CNS; -22.7% (active) with SF-295 CNS; -7.57% (active) in the experiment with SF-539 CNS; 60.4% in the experiment on UACC-257 melanoma; 1.34% (active) in the experiment with M14 melanoma.

On to `CCOC(=O)c1c(Nc2ccccc2)nn2c(-c3ccccc3)ccnc12`, for which the growth with NCI-H23 lung was 86.2%; with NCI-H226 lung, 85.3%; with NCI-H322M lung it was 94.2%; with HOP-62 NSCLC it was 101%; in the experiment on NCI-H460 lung it was 97.9%; in the experiment with NCI-H522 lung it was 87.9%. Besides, the growth is 92.4% in the experiment with A549/ATCC NSCLC; 86.6% in the experiment on 786-0 renal; 99.5% with COLO 205 colon; 97.5% in the experiment with DU-145 prostate; 63.8% in the experiment on K-562 leukemia; 105% in the experiment on MALME-3M melanoma. Further, the growth in the experiment on MDA-MB-231 breast is 82.4%; in the experiment on SF-268 CNS it was 113%; in the experiment on SF-295 CNS, 92.9%; with SF-539 CNS it was 92.5%; with UACC-257 melanoma, 112%; in the experiment with M14 melanoma, 110%.

Take `COc1ccccc1-n1cc(C#N)c(N)c1C(=O)c1ccc(C)cc1`: the growth in the experiment with NCI-H23 lung is 89.4%; in the experiment with NCI-H226 lung, 98.4%; in the experiment with NCI-H322M lung it was 90.8%; with HOP-62 NSCLC, 77.7%; in the experiment with NCI-H460 lung, 101%; with NCI-H522 lung, 64%. The growth in the experiment with A549/ATCC NSCLC was 89.8%; in the experiment on 786-0 renal it was 94.8%; with COLO 205 colon it was 95.6%; with DU-145 prostate, 99.2%; with K-562 leukemia it was 28.4%; in the experiment with MDA-MB-231 breast, 90.9%. In addition, the growth was 76.6% in the experiment with RXF 393 renal; 90.6% in the experiment on SF-268 CNS; 74.1% with SF-295 CNS; 97% in the experiment with SF-539 CNS; 78.3% in the experiment on UACC-257 melanoma; 59.8% in the experiment on M14 melanoma.

Regarding `CNC1CCc2c(sc(NC(=O)c3ccc(C(C)(C)C)cc3)c2C(N)=O)C1` (centres undefined), the growth in the experiment with NCI-H23 lung is 74.3%; with NCI-H226 lung, 77.3%; in the experiment on NCI-H322M lung, 66.4%; in the experiment with HOP-62 NSCLC, 38.4%; in the experiment with NCI-H460 lung, 2.17% (active); in the experiment with NCI-H522 lung it was 61.6%. The growth was 31% in the experiment with A549/ATCC NSCLC; 24.9% in the experiment on 786-0 renal; -47.1% (active) in the experiment on COLO 205 colon; 44.7% in the experiment on DU-145 prostate; -10% (active) in the experiment with K-562 leukemia; 56.8% in the experiment on MDA-MB-231 breast. Also, the growth was 59.5% with RXF 393 renal; 79% with SF-268 CNS; -70.9% (active) in the experiment on SF-295 CNS; 75.8% in the experiment with SF-539 CNS; 56.2% with UACC-257 melanoma; 52.8% in the experiment on M14 melanoma.

As for `CCO/C=N/C1=C(C#N)C(c2ccc(OC)cc2)c2sc3c(CC)cccc3c2O1` (centres undefined), the growth is 32.2% with NCI-H23 lung; 61.8% with NCI-H226 lung; 42.2% with NCI-H322M lung; 54.8% in the experiment on HOP-62 NSCLC; 9.18% (active) in the experiment on NCI-H460 lung; 18.6% with NCI-H522 lung. The growth in the experiment on A549/ATCC NSCLC is 47.1%; in the experiment with 786-0 renal, 48.7%; with COLO 205 colon it was 34.4%; in the experiment on DU-145 prostate, 17.6%; in the experiment with K-562 leukemia it was 14.5%; in the experiment on MDA-MB-231 breast, 31.7%. Moreover, the growth in the experiment on RXF 393 renal was -21% (active); with SF-268 CNS, 61.5%; with SF-295 CNS, 3.52% (active); in the experiment on SF-539 CNS, 4.01% (active); in the experiment on UACC-257 melanoma it was 73.8%; in the experiment with M14 melanoma, 16.1%.

Values taken from PubChem BioAssay (NCI).
